Assay outcomes (PubChem BioAssay)
This excerpt belongs to a sample that is enriched for hits.
Methyltransferases: Primary Screen for Target Class Profiling of Small Molecule Inhibitors of Methyltransferases. AID 1745853, 2022. calls only at 40 µM. 25,000 tested, 3.9% active. purified enzyme, MTase-Glo SAH luminescence; stronger effect = lower value; call rule not given here
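Each enzyme was reacted with SAM and its substrate, with compounds tested once at 40 uM; SAH formed was read by MTase-Glo luminescence.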
Numbers without * were called inactive; i = inactive; + = active, no number; ! = a repeat was not active. % is scaled to controls: 0 for no effect and ±100 for the full control effect.

SMILES	Methyltransferases
CC(C)(C)c1nn2c(SCC(=O)Nc3ccc(Cl)cc3)nnc2[nH]c1=O	i
CN(Cc1ccc(-c2ccccc2)cc1)CC1CCCCC1	i
Cc1ccc(-c2nnc3n(CCc4ccccc4)c(=O)c4ccccc4n23)cc1	i
O=C(CCc1nnc2n(Cc3ccccc3Cl)c(=O)c3ccccc3n12)NCc1cccnc1	i
COCCCNC(=O)CCc1nnc2n(CCc3ccccc3)c(=O)c3ccccc3n12	i
CCN(CC)c1ccc2c(O)c(C=Nc3ccc(CC(=O)O)c(-c4c5c(nc6ccccc46)CCC(C(=O)NN)C5)c3)c(=O)oc2c1 (centres undefined)	+
CCC(C(=O)NCc1ccc2c(c1)OCO2)n1ccc2cc(S(=O)(=O)N3CCCCC3)ccc21 (centres undefined)	i
Clc1ccc(C(c2ccc(Cl)cc2)n2cc[n+](CC(OCc3ccc(Cl)cc3Cl)c3ccc(Cl)cc3Cl)c2)cc1 (centres undefined)	+
CCCCN(CC)CCN1C(=O)c2cc3occc3n2CC1(C)C(=O)NC1CCCCCC1 (centres undefined)	i
COc1cc2ncnc(N3CCC(Oc4cnc5ccccc5n4)C3)c2cc1OC (centres undefined)	i
CN1C(=O)c2cc(NC(=O)c3ccccc3Cl)ccc2N2CCN=C12	i
Cc1ccc(N2C(=O)c3cc4sccc4n3CC2(C)C(=O)NC2CCCC(C)C2C)c(C)c1 (centres undefined)	i
Cc1c(Cl)cccc1NS(=O)(=O)c1ccc2[nH]c3c(c2c1)CCCC3	i
CCOC(=O)c1cc2n(n1)CC(C)(C(=O)NC1CCCCC1)N(c1ccc(C)cc1Cl)C2=O (centres undefined)	i
CN(C)C/C=C/C(=O)Nc1cccc(C(=O)Nc2ccc(Nc3nccc(-c4cccnc4)n3)cc2)c1	+
CC1=CC(=O)C(=C(C)C)CC2C1CCC2(C)O (centres undefined)	i
c1ccc(CNc2nc(-c3ccccc3)no2)cc1	i
Cc1cccc(CNC(=O)CNC(=O)C2(C)Cn3c(cc4ccccc43)C(=O)N2C)c1 (centres undefined)	i
CC(C)CCn1c(=O)c2ccccc2n2c(SCc3cccc(F)c3)nnc12	i
COC(=O)c1cc2n(n1)CC(C)(C(=O)NC1CCCCCC1)N(c1ccccc1C)C2=O (centres undefined)	i
Cn1c(=O)n(C)c2cc(S(=O)(=O)N3CCN(c4ccccc4)CC3)c(Cl)cc21	i
CC1CCC(NC(=O)Cn2ccc3cc(S(=O)(=O)N4CCCCC4)ccc32)CC1 (centres undefined)	i
CC(C)c1cc(CNc2nc(Nc3cc(C4CC4)[nH]n3)cc(N3CCN(C)CC3)n2)on1	+
CC1(C(=O)NCc2ccccc2Cl)Cn2cnc(C(=O)NCc3ccc(F)cc3)c2C(=O)N1C1CC1 (centres undefined)	i
CC(C)OCCCNC(=O)C1c2c(n(C)c3ccccc23)SCC(=O)N1c1ccccc1F (centres undefined)	i
SMILES	Methyltransferases
Cc1ccc(CN2CC[C@H](c3nc4ccc(C)cc4[nH]3)C2)cc1	i
O=C(O)/C=C/c1ccc(O)c(O)c1	i
CC(C)n1c(=O)c2ccc(C(=O)NC3CCCC3)cc2n2c(=O)n(CC(=O)NC(C)(C)C)nc12	i
O=C(Nc1ccc(F)cc1)c1ccnc2[nH]ccc12	i
Cc1cc(NC(=O)c2cccc(NC(=O)/C=C/CN(C)C)c2)ccc1Nc1nccc(-c2cccnc2)n1	+
CC1(C(=O)NC2CCCC2)Cn2c(c(-n3cccc3)c3ccccc32)C(=O)N1Cc1ccco1 (centres undefined)	i
CN(C)CCCC1(c2ccc(F)cc2)OCc2cc(C#N)ccc21 (centres undefined)	+!
COc1cc2nc(N3CCCCC3)nc(NC3CCN(Cc4ccccc4)CC3)c2cc1OC	+!
CC(=O)NC(Cc1c[nH]c2ccccc(=O)c12)C(=O)O (centres undefined)	+
Cc1ccc(NS(=O)(=O)c2cc3[nH]c(=O)[nH]c3cc2C)cc1Cl	i
O=C(CSc1nnc2n(CCc3ccccc3)c(=O)c3ccccc3n12)Nc1cccc(Cl)c1	i
Cc1ccc(C#N)c(-c2cc(NCc3cccnc3)nc3[nH]ccc23)n1	i
COc1ccc(-c2cc3n(n2)CC(C)(C(=O)NCc2ccccc2)N(c2ccccc2C)C3=O)cc1 (centres undefined)	i
CC(C)Cn1c(=O)c2ccccc2n2c(=O)n(CC(=O)c3ccc(F)cc3)nc12	i
CCOc1ccc(NC(=O)N2CCn3cccc3C2C(C)C)cc1 (centres undefined)	i
CC1(C(=O)NC2CCCCCCC2)Cn2c(ccc2-c2ccco2)C(=O)N1CCN1CCOCC1 (centres undefined)	i
Cc1ccc(CN2C(=O)c3nc4ccccc4n3CC2(C)C(=O)NC2CCCC2)cc1 (centres undefined)	i
CCOc1ccc(-c2ccc(Cn3c(CC(C)(C)C(=O)O)c(SC(C)(C)C)c4cc(OCc5ccc(C)cn5)ccc43)cc2)cn1	+
COc1ccc(Br)cc1CN1C(=O)c2ccc(-c3ccco3)n2CC1(C)C(=O)NCc1ccccc1 (centres undefined)	i
CCOc1ccccc1C(=O)NC1CCN(c2cc(C)cc(C)c2)C1=O (centres undefined)	i
CCCn1c(=O)c2ccccc2n2c(SCC(=O)Nc3ccc(OC)c(OC)c3)nnc12	i
Cc1ccccc1CN1C(=O)c2ccc(-c3ccccc3)n2CC1(C)C(=O)NC1CCCCC1 (centres undefined)	i
CC(=O)Nc1ccc(CN2CC3(Cc4ccccc4NC3=O)C2)cc1	i
C/C=C/c1cc(OC)c2c(c1)[C@@H](C)[C@@H](c1ccc(O)c(OC)c1)O2	+
CCc1cc2c(cc3n2CC(C)(C(=O)NC2CCCCC2)N(Cc2ccccc2C)C3=O)s1 (centres undefined)	i
SMILES	Methyltransferases
COc1ccc(NC(=O)c2nc3sccn3c2-c2cccc(OC)c2)cc1	i
COc1cc2ncnc(Nc3ccc(F)c(Cl)c3)c2cc1OCCCN1CCOCC1	+
CCCn1c(=O)c2ccccc2n2c(=O)n(CC(=O)Nc3cc(F)ccc3F)nc12	i
CCOC(=O)CNC(=O)C1(C)Cn2c(ccc2-c2ccco2)C(=O)N1c1ccc(OC)c(OC)c1 (centres undefined)	i
Cc1ccc(NC(=O)Cn2nc3n(C(C)C)c(=O)c4ccc(C(=O)NCC(C)C)cc4n3c2=O)cc1F	i
CN(C(=O)Cn1nc2n(C)c(=O)c3ccc(C(=O)NC4CCCC4)cc3n2c1=O)c1ccccc1	i
CCC(C)NC(=O)c1ccc2c(=O)n(C(C)C)c3nn(Cc4ccc(N5CCCC5=O)cc4)c(=O)n3c2c1 (centres undefined)	i
O=C(NCCCNCCCNC(=O)c1cccnc1)c1cccnc1	i
COc1cc2c(Nc3ccc(Br)cc3F)ncnc2cc1OCC1CCN(C)CC1	+
Cc1ccc(Cn2c(=O)c3ccccc3n3c(SCC(=O)Nc4ccccc4C)nnc23)cc1	i
COC(=O)c1ncn2c1C(=O)N(c1cc(C)ccc1C)C(C)(C(=O)NC1CCCCCC1)C2 (centres undefined)	i
COc1ccc(CCN2C(=O)c3nc4ccccc4n3CC2(C)C(=O)NC2CCCCC2)cc1OC (centres undefined)	i
